# Records with an inconclusive call do not appear. A number with no mark means an inactive call. Active and inactive are the calls of the source. Calls come from the whole dose curve; as a rule, active = well fitted cell-killing curve with a large enough effect; inconclusive = small, poorly fitted or top-dose-only effect; inactive = no such curve, though single readings can be large or run the other way. Residues, ends and D or L forms follow the SMILES beside them. *: point of attachment. Cbz = O=C(OCc1ccccc1)*
# Test: qHTS of pediatric cancer cell lines to identify multiple opportunities for drug repurposing: Primary screen for SJ-GBM2 cells (AID 1347091)
# Conditions: SJ-GBM2 viability, CellTiter-Glo luminescence, 48 h; series mostly up to 46 µM; activity change, negative = cytotoxic: at the top concentration
# From the text: Drug repurposing or repositioning has been offered as a strategy for drug development in oncology programs. This approach has special potential for childhood cancers and other rare or orphan diseases, where the expected return on new drug development has been a disincentive to pharmaceuticals.
# In this project we exploit the poly-pharmacology of drugs to discover new indications via phenotypic screening of a panel of 19 well-characterized cell lines derived from solid tumors seen in children and adolescents. The goal is to identify approved drugs with previously unrecognized anticancer properties that has the potential to reveal new mechanisms and biological processes involved in carcinogenesis or drug resistance. We employed a titration-based paradigm (quantitative high-throughput screening or qHTS), where all compounds were tested at multiple concentrations for their effect on cell viability. Concentration-response curves (CRCs) were derived directly from the primary screen, and both potency and efficacy values were used to identify compounds with robust bioactivity profiles. We screened the NIH Chemical Genomics Center (NCGC) Pharmaceutical Collection (NPC) and Mechanism Interrogation Plate (MIPE) small molecule collections of approved and investigational compounds against these cell lines; and measured metabolically active cells after 48 hours of compound treatment as a proxy for cell viability.
# Assay Submitter: Nathalia J. Martinez, National Center for Advancing Translational Sciences, National Institutes of Health, Rockville, MD, USA; email: natalia.martinez@nih.gov
# [1] Shen, M et al. Quantitative high-throughput phenotypic screening of pediatric cancer cell lines identifies multiple opportunities for drug repurposing. Oncotarget 2017 Dec 19;9(4):4758-4772. PMID 29435139.
# The cells were obtained from University of North Carolina (UNC), Pediatric Preclinical Testing Program (PPT), and Coriell Institute (CI).
# qHTS cell viability assay:
# Cells were assayed in growth media at a density of 500-1,000 cells/well. Five microliters of cells were dispensed into 1,536-well, white, solid-bottom, TC-treated plates (Greiner Bio One) using a multidrop dispenser and incubated at 37 degrees C, 5% CO2, under a humidified atmosphere for 5 hours. Twenty-three nanoliters of compounds and controls (neutral control DMSO or positive control bortezomib at final concentration of 2.3 µM) were subsequently transferred by Kalypsys pintool. For primary screens, the MIPE collection was tested at 11-point dilutions (final concentrations range from 0.78 nM to 46 µM) and the NPC collection at 8-point dilutions (final concentrations range from 0.59 nM to 46 µM). Compounds tested in follow-up screens were assayed at 11-point dilutions. Cells were incubated for 48 hours, followed by addition of 3 uL of CellTiter-Glo (Promega). After a 15 min incubation at room temperature, samples were analyzed for luminescence intensity using a ViewLux High-throughput CCD imager equipped with clear filters.
# Potency is the fitted concentration of half-maximal effect.
Compound,Potency,"activity change, negative = cytotoxic"
COc1ccc(S(=O)(=O)Nc2cc(-c3c(O)ccc4ccccc34)c(O)c3ccccc23)cc1,18.7 µM (active),–
CCC[C@H]1C[C@H](C(=O)N[C@@H]([C@@H]2O[C@@H](SC)[C@@H](O)[C@@H](O)[C@@H]2O)[C@H](C)Cl)N(C)C1,–,75.2%
O=C(C=CC=Cc1ccc2c(c1)OCO2)N1CCCCC1,–,14.5%
N#CC(=C(O)c1ccc(Cl)cc1Cl)c1nc2cc(Cl)ccc2c(=O)[nH]1,–,-9.01%
COc1cccc2c1C(=O)c1c(O)c3c(c(O)c1C2=O)C[C@@](O)(C(=O)CO)C[C@@H]3O[C@H]1C[C@H](N)[C@@H](O)[C@H](C)O1,0.264 µM (active),–
Cc1cnn(C)c1C(=O)Nc1cc(Nc2ccc3c(C=Cc4ccccn4)n[nH]c3c2)ccc1F,18.7 µM (active),–
CN1[C@H]2CC(OC(=O)[C@@H](CO)c3ccccc3)C[C@H]1[C@H]1O[C@H]12 (stereo not given in full),–,18.7% [at 16.1 µM]
C=C1C(=CC=C2CCC[C@]3(C)[C@@H]([C@H](C)CCCC(C)(C)O)CC[C@@H]23)C[C@@H](O)C[C@@H]1O,13.2 µM (active),–
C[C@@H](Oc1ccc2[nH]nc(C=Cc3cnn(CCO)c3)c2c1)c1c(Cl)cncc1Cl,0.418 µM (active),–
NC(=O)c1ncn([C@@H]2O[C@H](CO)[C@@H](O)[C@@H]2O)c1O,–,25.4%
Cc1ccccc1C(=O)Nc1ccc(C(=O)N2CCCC(O)c3cc(Cl)ccc32)c(C)c1 (stereo not given),–,-26.7%
COc1cc(C=CC(=O)CC(=O)C=Cc2ccc(O)c(OC)c2)ccc1O,30.3 µM (active),–
CCN(CC)CCNC(=O)c1c(C)[nH]c(C=C2C(=O)Nc3ccc(F)cc32)c1C,34 µM (active),–
CN(CC(=O)N(Cc1ccc(C2CCCCC2)cc1)c1ccc(C(=O)O)c(O)c1)S(=O)(=O)c1c(F)c(F)c(F)c(F)c1F,11.8 µM (active),–
CC(C)C[C@@H](C=O)NC(=O)[C@H](CC(C)C)NC(=O)[C@H](CC(C)C)NC(=O)OCc1ccccc1 (Cbz-Leu-Leu-Leu-aldehyde),0.105 µM (active),–
Cc1cnc(NC(=O)Nc2cc(Br)c(C)cc2OC[C@@H]2CNCCO2)cn1,1.18 µM (active),–
C#CCC(Cc1cnc2nc(N)nc(N)c2n1)c1ccc(C(=O)N[C@@H](CCC(=O)O)C(=O)O)cc1 (stereo not given in full),0.118 µM (active),–
CCc1c(O)cc(O)c(C(=O)c2ccc(OCCN3CCOCC3)c(OC)c2)c1CC(=O)N(CCOC)CCOC,1.18 µM (active),–
CCC(C(=O)O)C1CCC(C)C(C(C)C(O)C(C)C(=O)C(CC)C2OC3(C=CC(O)[C@@]4(CC[C@](C)(C5CC[C@@](O)(CC)C(C)O5)O4)O3)C(C)CC2C)O1 (stereo not given in full),11.8 µM (active),–
O=C(C=Cc1ccc(CN(CCO)CCc2c[nH]c3ccccc23)cc1)NO,0.118 µM (active),–

Compound,Potency,"activity change, negative = cytotoxic"
C=CC(=O)N1CCc2ccc(-n3c(=O)ccc4cnc5ccc(-c6cnn(C)c6)cc5c43)cc21,5.9 µM (active),–
NC(=NCCCCCCN=C(N)N=C(N)Nc1ccc(Cl)cc1)N=C(N)Nc1ccc(Cl)cc1,13.2 µM (active),–
CCOc1cc2ncc(C#N)c(Nc3ccc(OCc4ccccn4)c(Cl)c3)c2cc1NC(=O)C=CCN(C)C,1.18 µM (active),–
CC(=O)NCC(=O)N1[C@H]2CC[C@H]1c1cc(Nc3ncc(C(F)(F)F)c(NC4CCC4)n3)ccc12,0.0833 µM (active),–
CC(O)(C#Cc1ccc2c(c1)N(c1nc(N)ncc1Cl)CC2)c1nccs1 (stereo not given),13.2 µM (active),–
O=C(O)C[C@H](O)C[C@H](O)C=Cc1c(C2CC2)nc2ccccc2c1-c1ccc(F)cc1,11.8 µM (active),–
CC(=O)OCC(=O)[C@@]1(O)CC[C@H]2[C@@H]3CCC4=CC(=O)CC[C@]4(C)[C@@H]3C(=O)C[C@@]21C,–,17.7%
NC(=O)c1ncn([C@@H]2O[C@H](CO)[C@@H](O)[C@@H]2O)c1N,–,-18.5%
CC(C)(O)Cn1c(NC(=O)c2ccc(-c3cn[nH]c3)s2)nc2cc(CN3CCOCC3)ccc21,0.743 µM (active),–
CCc1cnn2c(NCc3ccc[n+]([O-])c3)cc(N3CCCC[C@@H]3CCO)nc12,0.0235 µM (active),–
Cc1cnc(Nc2ccc(CN3CCOCC3)cc2)nc1Nc1cccc(S(=O)(=O)NC(C)(C)C)c1,2.96 µM (active),–
CC(C)c1cnn2c(NCc3ccccc3)cc(NCCCCCCN)nc12,16.6 µM (active),–
Cc1noc(-c2ccc(CSCCC(=O)O)cc2)c1NC(=O)OC(C)c1ccccc1Cl (stereo not given),–,27%
C=CC(=O)Nc1ccc2ncnc(Nc3ccc(OCc4cccc(F)c4)c(Cl)c3)c2c1,0.0296 µM (active),–
CNC(=O)c1cccc(-c2ccc3c(N4CCOC[C@H]4C)nc(N4CCOC[C@H]4C)nc3n2)c1,0.105 µM (active),–
O=C(C=CC#Cc1cccc(NS(=O)(=O)c2ccccc2)c1)NO,1.66 µM (active),–
CN1CCc2c(c3ccccc3n2Cc2ccc(C(=O)NO)cc2)C1,23.5 µM (active),–
OCCNC1CCCc2c1[nH]c1ccc(-c3ccccc3)cc21 (stereo not given),23.5 µM (active),–
C[C@@H](NCc1cc2ccccc2[nH]1)c1cccc2ccccc12,–,-24.8%
C[C@H](NC(=O)Cc1cc(F)cc(F)c1)C(=O)N[C@H](C(=O)OC(C)(C)C)c1ccccc1,–,-24.1%

# Source: PubChem BioAssay (NCATS)
